In the supplement of paper PMC12350171:
Structures can show the parent of a compound that is named as a salt.

Tests used:
Settings in all cases: 20 µM
[1] = system: Salmonella enterica typhimurium; assay: growth AUC normalised to DMSO control (fraction of control); higher = less growth inhibition, active = hit call of the paper
How it was run: (§1)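 After two anaerobic passages, pathogens were added at a starting OD578 of 0.01 to pre-reduced mGAM plates holding compound at 20 μM with 1% DMSO; hemin and NAD were supplemented for Haemophilus parainfluenzae. Sealed with breathable membranes, plates were read at OD578 hourly for 24 h, in three biological replicates. The trapezoidal rule, applied up to the exponential-to-stationary transition, gave the growth-curve AUC, which was normalised to DMSO controls on the same plate.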

Shigella flexneri = assay: as above
How it was run: as §1

Vibrio cholerae = assay: as above
How it was run: as §1

[2] = system: Yersinia pseudotuberculosis; assay: as above
How it was run: as §1

P. vulgatus RND KO = assay: growth AUC normalised to DMSO control (median) (fraction of control); higher = less growth inhibition, active = hit call of the paper
How it was run: (§2)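 Each strain went through two overnight passages under anaerobic conditions before growth in mGAM in 96-well plates, starting at OD578 0.01, with each compound from the approved-drug library at 20 μM and 1% DMSO. Inside an anaerobic incubator, OD578 was recorded every hour for 24 h. Growth curves were cut off at entry into stationary phase, and the area under the curve was calculated by the trapezoidal rule and normalised to vehicle wells on the same plate. Reported values are medians of three biological replicates.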

P. vulgatus WT = assay: as above
How it was run: as §2

[3] = system: S. enterica typhimurium WT; assay: as above
How it was run: as §2

[4] = system: S. enterica typhimurium tolC KO; assay: as above
How it was run: as §2

Measured: growth AUC normalised to DMSO control
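Throughout, for growth AUC normalised to DMSO control (median): active when median AUC fell below 0.1.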

COC(=O)[C@H]1[C@H]2C[C@@H]3c4[nH]c5cc(OC)ccc5c4CCN3C[C@H]2C[C@@H](OC(=O)c2cc(OC)c(OC)c(OC)c2)[C@@H]1OC [Reserpine]
inactive: [1] 1.02 | Shigella flexneri 1.05 | Vibrio cholerae 1.06 | [2] 1.02 | P. vulgatus RND KO 1.04 | P. vulgatus WT 1.05 | [3] 1.02 | [4] 1

CCC(C)(CN(C)C)OC(=O)c1ccccc1 (stereo not given) [Amyleine hydrochloride]
inactive: [1] 0.992 | Shigella flexneri 0.989 | Vibrio cholerae 0.989 | [2] 1.01 | P. vulgatus RND KO 0.995 | P. vulgatus WT 1.01 | [3] 0.983 | [4] 1.01

NCC[C@H](O)C(=O)N[C@@H]1C[C@H](N)[C@@H](O[C@H]2O[C@H](CN)[C@@H](O)[C@H](O)[C@H]2O)[C@H](O)[C@H]1O[C@H]1O[C@H](CO)[C@@H](O)[C@H](N)[C@H]1O [Amikacin hydrate]
active: [1] 0.922 | [2] 0.122
inactive: Shigella flexneri 0.985 | Vibrio cholerae 1.01 | P. vulgatus RND KO 1.02 | P. vulgatus WT 1.04 | [3] 1 | [4] 0.995

c1ccc(C2CN3CCSC3=N2)cc1 (stereo not given) [Tetramisole hydrochloride]
inactive: [1] 1.01 | Shigella flexneri 1.03 | Vibrio cholerae 1.01 | [2] 1.01

CC(C)C(=O)c1c(C(C)C)nn2ccccc12 [Ibudilast]
inactive: [1] 1.01 | Shigella flexneri 1.01 | Vibrio cholerae 1.05 | [2] 0.994 | P. vulgatus RND KO 0.949 | P. vulgatus WT 0.956 | [3] 1 | [4] 0.33

CCN(CCO)CCCC(C)Nc1ccnc2cc(Cl)ccc12 (stereo not given) [Hydroxychloroquine sulfate]
inactive: [1] 1 | Shigella flexneri 0.988 | Vibrio cholerae 1.01 | [2] 1.01 | P. vulgatus RND KO 1.02 | P. vulgatus WT 1.01 | [3] 1 | [4] 0.995

COc1cc(N)c(Cl)cc1C(=O)NC1CCN(CCCOc2ccc(F)cc2)CC1OC (stereo not given) [Cisapride]
inactive: [1] 1 | Shigella flexneri 1.01 | Vibrio cholerae 0.929 | [2] 0.989 | P. vulgatus RND KO 0.945 | P. vulgatus WT 0.941 | [3] 1 | [4] 0.947

CC(C)NCC(O)c1ccc(O)c(O)c1 (single isomer, unassigned; (-)) [(-) Isoproterenol hydrochloride]
inactive: [1] 1.01 | Shigella flexneri 1.03 | Vibrio cholerae 1.05 | [2] 1.02 | P. vulgatus RND KO 0.979 | P. vulgatus WT 0.967 | [3] 1 | [4] 0.992

Nc1ccn([C@@H]2O[C@H](CO)[C@@H](O)C2(F)F)c(=O)n1 [Gemcitabine]
inactive: [1] 1.01 | Shigella flexneri 1.04 | Vibrio cholerae 1.01 | [2] 1.03 | P. vulgatus RND KO 1.01 | P. vulgatus WT 1.02 | [3] 0.983

CN(C)CCC[C@@]1(c2ccc(F)cc2)OCc2cc(C#N)ccc21 [Escitalopram oxalate]
inactive: [1] 1 | Shigella flexneri 0.991 | Vibrio cholerae 0.976 | [2] 0.99 | P. vulgatus RND KO 1.01 | P. vulgatus WT 1 | [3] 0.989 | [4] 0.982

CCCCC(CC)CNC(=N)NC(=N)NCCCCCCNC(=N)NC(=N)NCC(CC)CCCC (stereo not given) [Alexidine dihydrochloride]
inactive: [1] 0.981 | Vibrio cholerae 0.924 | [3] 0.977 | [4] 0.964
active: Shigella flexneri 0.833 | [2] 0.731 | P. vulgatus RND KO 0.0131 | P. vulgatus WT 0.00943

OCCOCCN1CCN(C2=Nc3ccccc3Sc3ccccc32)CC1 [Quetiapine hemifumarate]
inactive: [1] 0.999 | Shigella flexneri 0.978 | Vibrio cholerae 0.991 | [2] 0.981 | P. vulgatus RND KO 0.946 | P. vulgatus WT 0.91 | [3] 1.01 | [4] 0.977

CN1CCN(CC(=O)N2c3ccccc3C(=O)Nc3cccnc32)CC1 [Pirenzepine dihydrochloride]
inactive: [1] 0.993 | Shigella flexneri 1 | Vibrio cholerae 0.988 | [2] 1.01 | P. vulgatus RND KO 1 | P. vulgatus WT 0.98 | [3] 0.999 | [4] 1

c1ccc2c(c1)CCCC2C1=NCCN1 (stereo not given) [Tetrahydrozoline hydrochloride]
inactive: [1] 0.981 | Shigella flexneri 0.981 | Vibrio cholerae 0.991 | [2] 0.996 | P. vulgatus RND KO 0.997 | P. vulgatus WT 1 | [3] 0.996 | [4] 1

COc1ccc([C@@H]2Sc3ccccc3N(CCN(C)C)C(=O)[C@@H]2OC(C)=O)cc1 [Diltiazem hydrochloride]
inactive: [1] 0.998 | Shigella flexneri 0.969 | Vibrio cholerae 1 | [2] 1.01 | P. vulgatus RND KO 0.99 | P. vulgatus WT 1 | [3] 0.995 | [4] 0.973

CN(C)CCC=C1c2ccccc2CCc2ccccc21 [Amitryptiline hydrochloride]
inactive: [1] 0.997 | Shigella flexneri 0.999 | Vibrio cholerae 0.905 | [2] 1.01 | P. vulgatus RND KO 0.993 | P. vulgatus WT 0.959 | [3] 0.998 | [4] 0.97

CCCSc1ccc2[nH]c(NC(=O)OC)nc2c1 [Albendazole]
inactive: [1] 1 | Shigella flexneri 1.03 | Vibrio cholerae 0.99 | [2] 0.993 | P. vulgatus RND KO 1.03 | P. vulgatus WT 1.07 | [3] 0.999 | [4] 1

CN(C)CCn1nnnc1SCC1=C(C(=O)O)N2C(=O)[C@@H](NC(=O)Cc3csc(N)n3)[C@H]2SC1 [Cefotiam hydrochloride]
active: [1] 0.0032 | Shigella flexneri 0.0159 | Vibrio cholerae 0.0593 | [2] 0.03 | P. vulgatus RND KO 0.0136 | P. vulgatus WT 0.00849 | [3] 0.00304 | [4] 0.00289

C=C1/C(=C\C=C2/CCC[C@]3(C)[C@@H]([C@H](C)/C=C/[C@@H](O)C4CC4)CC[C@@H]23)C[C@@H](O)C[C@@H]1O [Calcipotriene]
inactive: [1] 0.987 | Shigella flexneri 0.931 | Vibrio cholerae 0.972 | [2] 0.977 | P. vulgatus RND KO 0.931 | P. vulgatus WT 0.958 | [3] 1.01 | [4] 0.946

Cn1c(=O)c2c(ncn2CC2OCCO2)n(C)c1=O [Doxofylline]
inactive: [1] 1 | Shigella flexneri 1.07 | Vibrio cholerae 1.01 | [2] 0.99 | P. vulgatus RND KO 1.02 | P. vulgatus WT 1.06 | [3] 0.999 | [4] 1

CC1(C)S[C@@H]2[C@H](NC(=O)[C@H](NC(=O)N3CCNC3=O)c3ccccc3)C(=O)N2[C@H]1C(=O)O [Azlocillin sodium salt]
inactive: [3] 0.887
active: [1] 0.766 | Shigella flexneri 0.0935 | Vibrio cholerae 0.78 | [2] 0.281 | P. vulgatus RND KO 0.0105 | P. vulgatus WT 0.0107 | [4] 0.00584

COc1c2occc2c(OC)c2c(=O)cc(C)oc12 [Khellin]
inactive: [1] 1 | Shigella flexneri 1.05 | Vibrio cholerae 0.983 | [2] 1.01 | P. vulgatus RND KO 1 | P. vulgatus WT 1.02 | [3] 1.02 | [4] 0.985

CS(=O)(=O)c1ccc([C@@H](O)[C@@H](CO)NC(=O)C(Cl)Cl)cc1 [Thiamphenicol]
active: [1] 0.408 | Shigella flexneri 0.0249 | Vibrio cholerae 0.037 | [2] 0.866 | P. vulgatus RND KO 0.0183 | P. vulgatus WT 0.0102
inactive: [3] 0.509 | [4] 0.281

COCCc1ccc(OCC(O)CNC(C)C)cc1 (stereo not drawn) [Metoprolol-(+)-tartrate salt]
inactive: [1] 0.996 | Shigella flexneri 0.977 | Vibrio cholerae 0.998 | [2] 0.996 | P. vulgatus RND KO 1.01 | P. vulgatus WT 1.03 | [3] 1 | [4] 1.01

CC(C)NC[C@H](O)COc1ccc(CC(N)=O)cc1 [(S,-) Atenolol]
inactive: [1] 0.988 | Shigella flexneri 0.972 | Vibrio cholerae 0.996 | [2] 1.02 | P. vulgatus RND KO 0.985 | P. vulgatus WT 0.963 | [3] 0.987 | [4] 0.989

CCOC(=O)c1ccc(OC(=O)CCCCCNC(=N)N)cc1 [Gabexate mesilate]
inactive: [1] 0.993 | Shigella flexneri 0.973 | Vibrio cholerae 0.987 | [2] 0.932 | P. vulgatus RND KO 0.985 | P. vulgatus WT 1 | [3] 1 | [4] 0.325

CCCNC(C)(C)COC(=O)c1ccccc1 [Meprylcaine hydrochloride]
inactive: [1] 0.996 | Shigella flexneri 1.02 | Vibrio cholerae 1.01 | [2] 1.01 | P. vulgatus RND KO 0.984 | P. vulgatus WT 1.01 | [3] 1 | [4] 0.995

CCN1CCN(C(=O)N[C@@H](C(=O)N[C@@H]2C(=O)N3C(C(=O)O)=C(CSc4nnnn4C)CS[C@H]23)c2ccc(O)cc2)C(=O)C1=O [Cefoperazone dihydrate]
active: [1] 0.0254 | Shigella flexneri 0.0208 | Vibrio cholerae 0.0794 | [2] 0.16 | P. vulgatus RND KO 0.00991 | P. vulgatus WT 0.00365 | [4] 0.00245
inactive: [3] 0.144

COc1cc(C)c(/C=C/C(C)=C/C=C/C(C)=C/C(=O)O)c(C)c1C [Acitretin]
inactive: [1] 0.995 | Shigella flexneri 1.02 | Vibrio cholerae 0.985 | [2] 0.99 | P. vulgatus RND KO 0.944 | P. vulgatus WT 0.956 | [3] 1 | [4] 0.998

CCCC(CCC)C(=O)O [Valproic acid]
inactive: [1] 1.01 | Shigella flexneri 1.02 | Vibrio cholerae 1.05 | [2] 1.01 | P. vulgatus RND KO 1.06 | P. vulgatus WT 1.07 | [3] 1 | [4] 1.01
